{"source": "PubChem BioAssay (EPA / NIEHS)", "note": "Active and inactive are the calls of the source. The calls were made as follows: active = hit-call score of the fitted dose curve at least 0.9, where 1 is the maximum; inactive = score below 0.9."}
{"read-out": "CYP3A5 (gene 1577)", "assay": "LTEA_HepaRG_CYP3A5: Life Technologies and Expression Analysis (LTEA) Assay for CYP3A5 using HepaRG (AID 2283493)", "settings": "mRNA level, 48 h; actives raise or lower the signal", "experimental": "LTEA_HepaRG is a cell based, multiplexed-readout assay that uses HepaRG, a human liver cell line, with measurements taken at 48 hours after chemical dosing on a 96-well plate.LTEA_HepaRG_CYP3A5 is one of 102 assay component(s) measured in the LTEA HepaRG cell culture assay. It is a marker of NR mediated metabolism.Data from the assay component LTEA_HepaRG_CYP3A5 was analyzed into 1 endpoint. This assay endpoint, LTEA_HepaRG_CYP3A5, was analyzed with bidirectional fitting relative to DMSO as the negative control and baseline of activity. Using a type of inducible reporter, measures of mRNA induction for gain or loss-of-signal activity can be used to understand regulation of transcription factor activity. To generalize the intended target to other relatable targets, this assay endpoint is annotated to the cyp intended target family, where the subfamily is xenobiotic metabolism.\nA total of 1060 chemcials from the ToxCast library were tested in eight-point concentration-response experiments. Cell culture and cytotoxicity assays were conducted at Thermo Fisher Scientific's Custom Services facility (Madison, WI). A single lot of human HepaRG cells (Thermo Fisher Scientific, Frederick, MD) was used for the cell culture experiments. 96-well format collagen type I coated plates of human HepaRG cells were prepared using established methods. Briefly, cryopreserved HepaRG cells were thawed, plated at a density of approximately 100,000 cells/well in HepaRG Thaw, Plate, and General Purpose media (HPRG770, Thermo Fisher Scientific), and incubated for 48 hours. 0.5% DMSO was selected as vehicle control to balance the requisite need of DMSO in HepaRG cultures to maintain differentiation (for example, baseline metabolism, proportions of hepatocytes vs. cholangiocytes), while enabling further hepatic receptor pathway activation (for example, PXR and CAR) in response to chemical exposure. 48 hours after plating, the culture medium was replaced with HepaRG Serum-Free Incudtion Media. Cells were exposed to each test chemical in duplicate and maintained in CO2 incubators for another 48 hours. Chemical plates were thawed to room temperature and 200x concentrations of treatment groups were prepared. 8-point conentration-reponse curves were made with the highest exposure at 100 uM, followed by half-log dilutions, all in 0.5% DMSO. Each test plate contained variouse controls, induction positive controls (1mM phenobarbital), cytotoxicity positive controls ([…] aflatoxin B1), vehicle controls (0.5% DMSO), and total lysis controls (0.5% DMSO). Cell morphology images were taken using an Essen IncuCyte FLR automated microscope, with six 96-well plates imaged in about 24 minutes. Images were captured and exported and JPEG files. Spent culture media was transfered to black-well plates for the LDH assay, and remaining media was sorted at -80 C for later use. Cells were treated with RLT buffer and frozen until shipped for gene expression analysis. Total RNA was isolated from the cell suspension in 75 uL of Buffer RLT (Qiagen, Germantown, MD 20874) by Quintiles/Expression Analysis (Durham, NC) using a custom isolation procedure. Total RNA from each plate well was transferred to a preamplification plate. Fluidigm's 96.96 Dynamic ArrayTM (Fluidigm, Amsterdam, the Netherlands) technology was used for gene expression analyses by quantitative reverse transcription polymerase chain reaction (qRT-PCR, performed by Quintiles/Expression Analysis, Durham, NC)89. Standard TaqManTM Assays (Applied Biosystems/ThermoFisher Scientific, Foster City, CA) were used to assess the expression of 93 genes selected based on their selectivity and sensitivity to important hepatic receptors known to be modulated by environmental chemicals; importance in human hepatocyte functionality; and hepatotoxicity. […]"}
{"smiles": "c1ccc(C(O[C@@H]2CCCN(CCc3ccc4c(c3)OCO4)C2)c2ccccc2)cc1", "AC50": "81.9 µM (active)"}
{"smiles": "CCc1cccc(CC)c1N", "outcome": "inactive"}
{"smiles": "Cc1nc(-c2ccccn2)ncc1C(=O)Nn1cc(C)c2cc(F)ccc21", "outcome": "inactive"}
{"smiles": "c1ccc2ncccc2c1", "outcome": "inactive"}
{"smiles": "OCCOCCOCCO", "outcome": "inactive"}
{"smiles": "CC(C)CC(C)O", "note": "(stereo not given)", "outcome": "inactive"}
{"smiles": "CCc1ccc(O)c(C(C)(C)C)c1", "outcome": "inactive"}
{"smiles": "OC(Cn1cncn1)(Cn1cncn1)c1ccc(F)cc1F", "outcome": "inactive"}
{"smiles": "CC(C)CCCCCCOC(=O)C1CCCCC1C(=O)OCCCCCCC(C)C", "note": "(stereo not given)", "outcome": "inactive"}
{"smiles": "CCCCCCCCCCCCCCCCOS(=O)(=O)O", "outcome": "inactive"}
{"smiles": "CCCOc1ccc(S(=O)(=O)N2CCN(CC)CC2)cc1-c1nc2c(CC)n(Cc3ccccn3)nc2c(=O)[nH]1", "outcome": "inactive"}
{"smiles": "Cn1c(=O)c2[nH]cnc2n(C)c1=O", "outcome": "inactive"}
{"smiles": "CCCCCOC(C)=O", "outcome": "inactive"}
{"smiles": "COS(C)(=O)=O", "outcome": "inactive"}
{"smiles": "c1ccc2cc3ccccc3cc2c1", "outcome": "inactive"}
{"smiles": "CCCCOC(=O)c1ccccc1", "outcome": "inactive"}
{"smiles": "C[C@@H](Oc1ccc(CNC(=O)c2cccnc2Oc2ccc3c(c2)OCO3)c(F)c1)C(=O)O", "outcome": "inactive"}
{"smiles": "COc1cc(C(C)C)c2c(c1)S(=O)(=O)N(COc1cc(=O)n3cccc(OCCN4CCCCC4)c3n1)C2=O", "AC50": "20.9 µM (active)"}
{"smiles": "CCOc1ccc2[nH]cc(C(=O)NCc3ccccc3)c(=O)c2n1", "outcome": "inactive"}
{"smiles": "C[C@]12C=CC(=O)C=C1CC[C@H]1[C@@H]3C[C@@H](O)[C@](O)(C(=O)CO)[C@@]3(C)C[C@H](O)[C@@]12F", "outcome": "inactive"}
{"smiles": "O=c1[nH]cnc2c1ncn2[C@H]1CC[C@@H](CO)O1", "outcome": "inactive"}
{"smiles": "CCN(CC)C(=S)SSC(=S)N(CC)CC", "outcome": "inactive"}
{"smiles": "O=C(NO)C1(NS(=O)(=O)c2ccc(Oc3ccc(F)cc3)cc2)CCOCC1", "outcome": "inactive"}
{"smiles": "CC[C@H](C)C(=O)O[C@H]1C[C@H](O)C=C2C=C[C@H](C)[C@H](CC[C@@H](O)C[C@@H](O)CC(=O)O)[C@H]21", "outcome": "inactive"}
{"smiles": "NC(N)=O", "outcome": "inactive"}
{"smiles": "OC(CCl)CCl", "outcome": "inactive"}
{"smiles": "NNC(=O)c1ccncc1", "outcome": "inactive"}
{"smiles": "CCCc1ccccc1", "outcome": "inactive"}
{"smiles": "CC1(C)C(=O)N(Cl)C(=O)N1Cl", "outcome": "inactive"}
{"smiles": "CC(=O)c1ccccc1", "outcome": "inactive"}
{"smiles": "NC(=O)N(O)[C@@H]1COc2cc(OCc3ccccc3)ccc21", "outcome": "inactive"}
{"smiles": "OCCNCCO", "outcome": "inactive"}
{"smiles": "Cc1nccn1-c1ccc(Sc2cccc(C3(C(N)=O)CCOCC3)c2)cc1", "AC50": "19.5 µM (active)"}
{"smiles": "O=C(O)c1cccc(C(=O)O)c1", "outcome": "inactive"}
{"smiles": "c1ccc2c(c1)-c1cccc3c1c-2cc1ccccc13", "AC50": "5.37 µM (active)"}
{"smiles": "O=C(O)c1cccc(C[C@@H]2COc3ccc(OCc4nc5cc(F)ccc5s4)cc3[C@@H]2O)c1", "outcome": "inactive"}
{"smiles": "O=S(=O)(O)c1ccc(N=Nc2c(O)ccc3cc(S(=O)(=O)O)ccc23)cc1", "outcome": "inactive"}
{"smiles": "Nc1ccn([C@@H]2O[C@H](CO)[C@@H](O)[C@@H]2O)c(=O)n1", "outcome": "inactive"}
{"smiles": "CCCCC(CC)C(=O)OCCOCCOCCOC(=O)C(CC)CCCC", "note": "(stereo not given)", "outcome": "inactive"}
{"smiles": "O=S1(=O)CCCO1", "outcome": "inactive"}
